PubChem BioAssay (NCATS)
Results filed as inconclusive are left out. The source made the active and inactive calls. Calls come from the whole dose curve; as a rule, active = well fitted curve in the direction sought with a large enough effect; inconclusive = small, poorly fitted or top-dose-only effect, or another doubt; inactive = no such curve, though single readings can be large; an effect the other way counts as inactive or inconclusive.

Experiments:
[1] = qHTS to identify inhibitors of the type 1 interferon - major histocompatibility complex class I in skeletal muscle: primary screen against the NCATS Pharmaceutical Collection (AID 1347407); conditions: human skeletal muscle cells, IFN-b-induced MHC-I HiBiT luminescence, 24 h; series mostly up to 45.9 µM;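 note: luminescence of HiBiT knocked into endogenous HLA-B as interferon-induced MHC class I level; % is set by controls: 0 for no effect and ±100 for the full control effect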
In short: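 A qHTS format is used: 8-point, 1:5 compound series with 46 uM top final concentration, applied alongside 4 ng/ml IFN-beta to HLA-B*08:01-HiBiT knock-in myoblasts. Luminescence is measured after 24 h treatment.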

[2] = biological target: Protein phosphatase 1D (Homo sapiens) (UniProt O15297); test: RapidFire Mass Spectrometry qHTS Assay for Modulators of WT P53-Induced Phosphatase 1 (WIP1) (AID 1347424); conditions: WIP1 dephosphorylation of phosphopeptide, RapidFire MS; series mostly up to 63 µM;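 note: amount of dephosphorylated VEPPL-S-QETFS peptide product formed by WIP1; plate controls were DMSO wells for no effect and GSK830371 inhibitor control at 10 µM for full effect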
Sequence of Protein phosphatase 1D (Homo sapiens) (O15297 whole entry, looked up): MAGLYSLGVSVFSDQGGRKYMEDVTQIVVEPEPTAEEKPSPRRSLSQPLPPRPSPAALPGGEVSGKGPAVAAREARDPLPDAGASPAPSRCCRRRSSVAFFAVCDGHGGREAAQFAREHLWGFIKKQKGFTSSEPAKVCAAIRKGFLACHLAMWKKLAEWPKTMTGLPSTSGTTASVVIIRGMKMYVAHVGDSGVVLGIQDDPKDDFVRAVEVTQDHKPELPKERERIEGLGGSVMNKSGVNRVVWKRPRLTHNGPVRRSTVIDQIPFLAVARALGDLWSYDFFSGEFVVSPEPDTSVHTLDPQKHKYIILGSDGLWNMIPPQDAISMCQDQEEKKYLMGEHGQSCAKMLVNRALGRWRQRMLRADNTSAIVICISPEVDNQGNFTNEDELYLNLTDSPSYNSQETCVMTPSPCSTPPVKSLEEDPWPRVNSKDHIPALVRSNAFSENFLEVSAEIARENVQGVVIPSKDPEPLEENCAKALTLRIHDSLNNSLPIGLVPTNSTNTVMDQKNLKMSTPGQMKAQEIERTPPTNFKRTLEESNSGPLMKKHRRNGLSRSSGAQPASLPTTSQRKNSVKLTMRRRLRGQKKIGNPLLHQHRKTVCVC
In short: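 RapidFire mass spectrometry measured dephosphorylated peptide after 5 min room-temperature reaction of 2 uM VEPPL-pS-QETFS with 10 nM WIP1 (50 mM Tris-HCl pH 7.5, 30 mM MgCl2, 0.1 mM EGTA, BSA), following 1 hr compound preincubation; 1 uM isotope-labelled product standard.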

[3] = biological target: Protein phosphatase 1D (Homo sapiens) (UniProt O15297); test: Rhodamine-PBP qHTS Assay for Modulators of WT P53-Induced Phosphatase 1 (WIP1) (AID 1347425); conditions: recombinant WIP1, Rhodamine-PBP phosphate fluorescence, real-time; series mostly up to 57.5 µM; note: % of control where 0% means no effect
In short: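 Read-out: Rhodamine-PBP fluorescence (ex 525/em 598 nm) for released Pi, read each minute for 11 min after adding 10 uM VEPPL-pS-QETFS; signal taken as f1 minus pre-substrate f0. Enzyme 5 nM WIP1 with 1 hr room-temperature compound preincubation.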

[4] = Primary qHTS for inhibitors of La Crosse Virus (LACV) - induced cell death in SH-SY5Y cells (AID 1508616); conditions: SH-SY5Y LACV cytopathicity rescue, ATP luminescence, 6 d; series mostly up to 4.29 µM;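 note: top concentration of the series differs between compounds; 0% = infected DMSO wells and 100% = uninfected DMSO wells; higher means more rescue of cells from virus-induced death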
In short: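 Screening measures cell viability in LACV-infected SH-SY5Y cultures. Compound was added before virus (0.01 MOI), and ATP was detected by luminescence 6 days later.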

CN(C)CCOC(=O)C(c1ccccc1)C1(O)CCCC1 (centres undefined)
inactive: Potency [1] | Potency [2] | outcome [3] | outcome [4]

COc1ccc2c(c1)c1c3n2CCN(C)C3=NCC1
inactive: Potency [1] | Potency [2] | outcome [3] | outcome [4]

C[C@H]1[C@H]2CC[C@H]3[C@@H]4CC=C5C[C@@H](N(C)C)CC[C@]5(C)[C@H]4CC[C@]23CN1C
inactive: Potency [1] | Potency [2] | outcome [3] | outcome [4]

CCN1CCCC(OC(=O)C(c2ccccc2)c2ccccc2)C1 (centres undefined)
inactive: Potency [1] | Potency [2] | outcome [3] | outcome [4]

CCN(CC)CCOC(=O)C(Cc1cccc2ccccc12)CC1CCCO1 (centres undefined)
inactive: Potency [1] | Potency [2] | outcome [3] | outcome [4]

O=C1C(O)=C(O)C(=O)C(O)=C1O
inactive: Potency [1] | Potency [2] | outcome [3] | outcome [4]

O=C(CCCN1CC=C(n2c(=O)[nH]c3ccccc32)CC1)c1ccc(F)cc1
inactive: Potency [1] | Potency [2] | outcome [3] | outcome [4]

NC(=S)N/N=C/c1cccnc1
inactive: Potency [1] | Potency [2] | outcome [3] | outcome [4]

CCOC(=O)c1ccc(N)cc1
inactive: Potency [1] | Potency [2] | outcome [3] | outcome [4]

Cc1cc(C)cc(OCC2CNC(=O)O2)c1 (centres undefined)
inactive: Potency [1] | Potency [2] | outcome [3] | outcome [4]

COc1ccc(CCN(C)CCCN2CCc3cc(OC)c(OC)cc3CC2=O)cc1OC
inactive: Potency [1] | Potency [2] | outcome [3] | outcome [4]

CC(=O)Oc1ccc(C)cc1
inactive: Potency [1] | Potency [2] | outcome [3] | outcome [4]

CC(O)Cn1cnc2c1c(=O)n(C)c(=O)n2C (centres undefined)
inactive: Potency [1] | Potency [2] | outcome [3] | outcome [4]

CCOC(=O)[C@@](C)(N)Cc1ccc(O)c(O)c1
inactive: Potency [1] | Potency [2] | outcome [3] | outcome [4]

C[C@]12CCC(=O)C=C1C=C[C@@H]1[C@@H]2CC[C@@]2(C)[C@H]1CC[C@@]21CCC(=O)O1
inactive: Potency [1] | Potency [2] | outcome [3] | outcome [4]

CCCCC(CC)COC(=O)c1ccc(N(C)C)cc1 (centres undefined)
inactive: Potency [1] | Potency [2] | outcome [3] | outcome [4]

CC(=O)N[C@@H](CCC(=O)O)C(=O)O
inactive: Potency [1] | Potency [2] | outcome [3] | outcome [4]

NS(=O)(=O)c1cc(C(=O)O)cc(N2CCCC2)c1Oc1ccccc1
inactive: Potency [1] | Potency [2] | outcome [3] | outcome [4]

N#CCC(=O)NN
inactive: Potency [1] | Potency [2] | outcome [3] | outcome [4]

O=C(N/N=C/c1ccc([N+](=O)[O-])o1)c1ccc(O)cc1
inactive: Potency [1] | Potency [2] | outcome [3] | outcome [4]

O=[N+]([O-])c1cccc(S(=O)(=O)NCCNS(=O)(=O)c2cccc([N+](=O)[O-])c2)c1
inactive: Potency [1] | Potency [2] | outcome [3] | outcome [4]

CC(C)(C)NCC(O)COc1cccc2c1C[C@H](O)[C@H](O)C2 (some centres undefined)
inactive: Potency [1] | Potency [2] | outcome [3] | outcome [4]

CCN[C@@H]1C[C@H](N)[C@@H](OC2OC(CN)=CCC2N)[C@H](O)[C@H]1O[C@H]1OC[C@](C)(O)[C@H](NC)[C@H]1O (some centres undefined)
inactive: activity change, negative = inhibition [1] 4.01% [at 0.727 µM] | activity change, negative = inhibition [2] -11.3% [at 0.505 µM] | activity change, negative = inhibition [3] -2.47% [at 0.575 µM] | activity change [4] -7.05% [at 0.0343 µM]

CCCCN=C(N)N=C(N)N
inactive: Potency [1] | Potency [2] | outcome [3] | outcome [4]

CC1(C)OC[C@@H]2O[C@@]3(C(=O)O)OC(C)(C)O[C@H]3[C@@H]2O1
inactive: Potency [1] | Potency [2] | outcome [3] | outcome [4]

FC(F)(F)C(F)(F)C(F)(F)C(F)(F)C(F)(F)C(F)(F)C(F)(F)C(F)(F)Br
inactive: Potency [1] | Potency [2] | outcome [3] | outcome [4]
